According to PubChem BioAssay (NCI):
Compounds without any hit were thinned out: in the full panel of roughly 79,000, 15% have a hit. Values without a mark were called inactive. Active and inactive are the calls of the source. Cut-off read from the data, not from the text of the source: active = growth inhibition above about 70%; inactive = the rest.

Assays:
[1] = NCI Yeast Anticancer Drug Screen. Data for the rad50 strain (AID 155);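 note: 0% = growth of vehicle-only cultures of the same strain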; settings: S. cerevisiae rad50 strain growth inhibition, stronger effect = higher value
Procedure, shortened: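 Yeast carrying a defined DNA repair defect were exposed to test compounds, and growth was compared with vehicle-treated controls to give percent inhibition.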

[2] = NCI Yeast Anticancer Drug Screen. Data for the mec2-1 strain (AID 157); settings: S. cerevisiae mec2-1 strain, stronger effect = higher value
Procedure, shortened: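 Each compound was tested on mec2-1 yeast, a strain altered in DNA damage repair or cell cycle control. Growth inhibition is reported relative to vehicle.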

[3] = NCI Yeast Anticancer Drug Screen. Data for the sgs1 mgt1 strain (AID 161);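 note: 0% = growth of cultures given vehicle only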; settings: S. cerevisiae sgs1 mgt1 strain, stronger effect = higher value
Procedure, shortened: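 Read-out: growth inhibition vs vehicle controls. Cells: mutant yeast strain deficient in DNA damage repair.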

[4] = NCI Yeast Anticancer Drug Screen. Data for the cln2 rad14 strain (AID 165);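 note: 0% = growth equal to vehicle treated cultures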; settings: S. cerevisiae cln2 rad14 strain, stronger effect = higher value
Procedure, shortened: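 Test compounds were added to cln2 rad14 yeast cultures; inhibition of growth was then determined by comparison with vehicle treatment.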

[5] = NCI Yeast Anticancer Drug Screen. Data for the bub3 strain (AID 167); settings: S. cerevisiae bub3 mutant strain, stronger effect = higher value
Procedure, shortened: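 Compounds were applied to a genetically altered yeast strain carrying a cell-cycle control defect. Growth inhibition was scored against vehicle-treated controls.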

[6] = NCI Yeast Anticancer Drug Screen. Data for the mlh1 rad18 strain (AID 175); settings: S. cerevisiae mlh1 rad18 strain growth inhibition, stronger effect = higher value
Procedure, shortened: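 Inhibition values reflect reduced growth of mutant yeast versus vehicle-treated controls following compound exposure; the mutations affect DNA damage repair.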

[7] = at 5.0 µM (retest, dose inferred, filed as 0.5)
[8] = at 50.0 µM (retest, dose inferred, filed as 5.0)

| SMILES | growth inhibition [1, 7] | growth inhibition [1, 8] | growth inhibition ([1]; at 50.0 µM) | growth inhibition [2, 7] | growth inhibition [2, 8] | growth inhibition ([2]; at 50.0 µM) | growth inhibition [3, 7] | growth inhibition [3, 8] | growth inhibition ([3]; at 50.0 µM) | growth inhibition [4, 7] | growth inhibition [4, 8] | growth inhibition ([4]; at 50.0 µM) | growth inhibition [5, 7] | growth inhibition [5, 8] | growth inhibition ([5]; at 50.0 µM) | growth inhibition [6, 7] | growth inhibition [6, 8] | growth inhibition ([6]; at 50.0 µM) |
| --- | --- | --- | --- | --- | --- | --- | --- | --- | --- | --- | --- | --- | --- | --- | --- | --- | --- | --- |
| C=CC1(c2ccc(OC)cc2)OCCCO1 | -11% | 99% (active) | 89.7% (active) | -13% | 99% (active) | 92.4% (active) | -16% | 99% (active) | 87.5% (active) | 27% | 99% (active) | 88.7% (active) | -27% | 100% (active) | 90.8% (active) | -16% | 97% (active) | 89% (active) |
| Nc1c(Cl)[nH]c(C(F)(F)F)nc1=S | -2% | -7% | 5.2% | -7% | -1% | -4.75% | -9% | -7% | -2.45% | -7% | 4% | 15.3% | -3% | 10% | -9.45% | 0% | 1% | 23.3% |
| CCN(CC)COC(=S)S | 8% | 99% (active) | 97.7% (active) | -3% | 100% (active) | 83.1% (active) | 11% | 99% (active) | 99% (active) | 5% | 97% (active) | 44% | -11% | 99% (active) | 97.3% (active) | 15% | 99% (active) | 98.5% (active) |
| COC(=O)CC1SC(=S)N(Cc2ccc(Cl)cc2)C1=O (centres undefined) | -6% | 80% (active) | 98.1% (active) | -8% | 61% | 92.5% (active) | 2% | 93% (active) | 98.5% (active) | -59% | 28% | 55.6% | -15% | 81% (active) | 87.5% (active) | -25% | 88% (active) | 98% (active) |
| O=P(O)(O)Oc1c(O)c2ccccc2c2ccccc12 | 14% | 73% (active) | 91.4% (active) | 22% | 95% (active) | 94.8% (active) | 17% | 85% (active) | 97.5% (active) | 5% | 97% (active) | 97% (active) | 25% | 92% (active) | 99.6% (active) | 17% | 94% (active) | 99.3% (active) |
| CC(C)(c1cc(Br)c(O)c(Br)c1)c1cc(Br)c(O)c(Br)c1 | 76% (active) | 97% (active) | 87.2% (active) | 82% (active) | 99% (active) | 90.7% (active) | 85% (active) | 98% (active) | 87.9% (active) | 81% (active) | 99% (active) | 89.5% (active) | 88% (active) | 98% (active) | 87.5% (active) | 93% (active) | 97% (active) | 87.5% (active) |
| CCCCCCCCCCC(NC(C)=O)(C(=O)OCC)C(=O)OCC | -9% | 98% (active) | 97.5% (active) | -3% | 99% (active) | 98% (active) | -3% | 99% (active) | 67.3% | -5% | 99% (active) | 98.3% (active) | 0% | 98% (active) | 94.5% (active) | 11% | 98% (active) | 82.8% (active) |
| Clc1cc(Cl)c(OCCOCCI)c(Cl)c1 | 0% | 13% | 28.1% | 2% | 12% | 9.15% | 1% | 11% | 16.1% | 1% | -25% | 14.4% | 10% | 42% | 48% | -3% | 5% | 34% |
| CC1C/C(=C\c2ccc(O)c(O)c2)C(=O)/C(=C/c2ccc(O)c(O)c2)C1 (centres undefined) | 22% | 71% (active) | 52.4% | 20% | 67% | 32.3% | 17% | 66% | 47.5% | 7% | 65% | 41% | 16% | 67% | 19.9% | 27% | 84% (active) | 21.6% |
| O=C1c2cccc(O)c2C(=O)c2c(O)cc(CO)cc21 | 58% | 92% (active) | 87% (active) | 52% | 94% (active) | 90.3% (active) | 61% | 93% (active) | 90.5% (active) | 23% | 81% (active) | 88% (active) | 54% | 91% (active) | 89.4% (active) | 82% (active) | 97% (active) | 90.8% (active) |
| N#CC(C#N)=C/C=C/c1c(Cl)cccc1Cl | 7% | 41% | 71.2% (active) | 15% | 58% | 46.9% | 11% | 78% (active) | 58.9% | 29% | 68% | 76.8% (active) | 25% | 79% (active) | 69.6% | 8% | 66% | 57.1% |
| C=C1CC(COc2ccc3c(C)cc(=O)oc3c2)(c2ccccc2)OC1=O (centres undefined) | 32% | 8% | 36% | -6% | 17% | 27% | 17% | 32% | 59.6% | -20% | -6% | 32% | 32% | 30% | 30.2% | -10% | 22% | 41.6% |
| CCCCN(CCCC)CC(O)c1ccc2cc(Cl)c3ccccc3c2c1 (centres undefined) | 53% | 99% (active) | 99.6% (active) | 40% | 100% (active) | 99.7% (active) | 85% (active) | 100% (active) | 99.5% (active) | 41% | 99% (active) | 99.4% (active) | 57% | 99% (active) | 92.2% (active) | 63% | 100% (active) | 99.4% (active) |
| COc1ccc(-c2cc(-c3ccc(OC)cc3OC)[n+](C)c(-c3ccc(OC)cc3OC)c2)cc1 | 97% (active) | 98% (active) | 90% (active) | 98% (active) | 99% (active) | 93% (active) | 98% (active) | 99% (active) | 86.2% (active) | 97% (active) | 98% (active) | 88.2% (active) | 98% (active) | 99% (active) | 81.8% (active) | 97% (active) | 99% (active) | 93% (active) |
| COc1ccc2c(c1)C(Br)CCC(Br)C2=O (centres undefined) | -20% | 2% | 47.6% | -48% | -18% | 56.2% | -17% | 26% | 80.3% (active) | 13% | 39% | 33.5% | -36% | 51% | 88.7% (active) | -20% | 34% | 91.8% (active) |
| O=C1C(Cl)=C(N2CCN(c3ccccn3)CC2)C(=O)c2ncccc21 | 40% | 94% (active) | 85.3% (active) | 21% | 98% (active) | 88.8% (active) | 23% | 97% (active) | 91% (active) | 10% | 96% (active) | 89.4% (active) | 50% | 98% (active) | 88.6% (active) | 34% | 97% (active) | 89.1% (active) |
| O=C1C(C(O)(C(F)(F)Cl)C(F)(F)Cl)CCCC1C(O)(C(F)(F)Cl)C(F)(F)Cl (centres undefined) | 95% (active) | 99% (active) | 99.7% (active) | 97% (active) | 100% (active) | 99.7% (active) | 95% (active) | 99% (active) | 99.8% (active) | 79% (active) | 100% (active) | 99.3% (active) | 35% | 99% (active) | 99.7% (active) | 96% (active) | 99% (active) | 99.6% (active) |
| CC(=O)Oc1c(O)c2ccccc2c2ccccc12 | 6% | 93% (active) | 99.5% (active) | -5% | 97% (active) | 99.2% (active) | 2% | 83% (active) | 99.3% (active) | -11% | 95% (active) | 97.5% (active) | 5% | 96% (active) | 99.5% (active) | -4% | 92% (active) | 98.9% (active) |
